{
  "source": "the supplement of paper PMC8728848",
  "test_in_all_cases": "glycan array binding signal (z-score within array); higher = stronger binding",
  "conditions_in_all_cases": "glycan notation: IUPAC condensed, linker removed",
  "key": {"[1]": {"biological_target": "Gal(b1-4)GlcNAc(b1-3)Gal(b1-4)GlcNAc(b1-3)Gal(b1-4)GlcNAc(b1-2)[Gal(b1-4)GlcNAc(b1-3)Gal(b1-4)GlcNAc(b1-3)Gal(b1-4)GlcNAc(b1-6)]Man(a1-6)[Gal(b1-4)GlcNAc(b1-3)Gal(b1-4)GlcNAc(b1-3)Gal(b1-4)GlcNAc(b1-2)Man(a1-3)]Man(b1-4)GlcNAc(b1-4)[Fuc(a1-6)]GlcNAc", "summary_of_the_method": "(§1)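 The binding signal is a Z-score computed within each array and averaged over linkers. Arrays of the same protein sequence at different concentrations or buffers were also averaged together. Data originate from 3228 arrays in the Consortium for Functional Glycomics database, kept only where the protein sequence was available.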"}, "[2]": {"biological_target": "Gal(b1-4)GlcNAc(b1-3)Gal(b1-4)GlcNAc(b1-3)Gal(b1-4)GlcNAc(b1-3)Gal(b1-4)GlcNAc(b1-2)[Gal(b1-4)GlcNAc(b1-3)Gal(b1-4)GlcNAc(b1-3)Gal(b1-4)GlcNAc(b1-3)Gal(b1-4)GlcNAc(b1-6)]Man(a1-6)[Gal(b1-4)GlcNAc(b1-3)Gal(b1-4)GlcNAc(b1-3)Gal(b1-4)GlcNAc(b1-3)Gal(b1-4)GlcNAc(b1-2)Man(a1-3)]Man(b1-4)GlcNAc(b1-4)[Fuc(a1-6)]GlcNAc", "summary_of_the_method": "as §1"}, "[3]": {"biological_target": "Gal(b1-4)GlcNAc(b1-3)Gal(b1-4)GlcNAc(b1-3)Gal(b1-4)GlcNAc(b1-3)Gal(b1-4)GlcNAc(b1-3)Gal(b1-4)GlcNAc(b1-2)Man(a1-3)[Gal(b1-4)GlcNAc(b1-3)Gal(b1-4)GlcNAc(b1-3)Gal(b1-4)GlcNAc(b1-3)Gal(b1-4)GlcNAc(b1-3)Gal(b1-4)GlcNAc(b1-2)Man(a1-6)]Man(b1-4)GlcNAc(b1-4)GlcNAc", "summary_of_the_method": "as §1"}, "[4]": {"biological_target": "Gal(b1-4)GlcNAc(b1-3)Gal(b1-4)GlcNAc(b1-3)Gal(b1-4)GlcNAc(b1-3)Gal(b1-4)GlcNAc(b1-3)Gal(b1-4)GlcNAc(b1-2)Man(a1-3)[Gal(b1-4)GlcNAc(b1-3)Gal(b1-4)GlcNAc(b1-3)Gal(b1-4)GlcNAc(b1-3)Gal(b1-4)GlcNAc(b1-3)Gal(b1-4)GlcNAc(b1-2)Man(a1-6)]Man(b1-4)GlcNAc(b1-4)[Fuc(a1-6)]GlcNAc", "summary_of_the_method": "as §1"}, "[5]": {"biological_target": "Gal(b1-4)GlcNAc(b1-3)Gal(b1-4)GlcNAc(b1-3)Gal(b1-4)GlcNAc(b1-3)Gal(b1-4)GlcNAc(b1-3)Gal(b1-4)GlcNAc(b1-2)[Gal(b1-4)GlcNAc(b1-3)Gal(b1-4)GlcNAc(b1-3)Gal(b1-4)GlcNAc(b1-3)Gal(b1-4)GlcNAc(b1-3)Gal(b1-4)GlcNAc(b1-6)]Man(a1-6)[Gal(b1-4)GlcNAc(b1-3)Gal(b1-4)GlcNAc(b1-3)Gal(b1-4)GlcNAc(b1-3)Gal(b1-4)GlcNAc(b1-3)Gal(b1-4)GlcNAc(b1-2)Man(a1-3)]Man(b1-4)GlcNAc(b1-4)[Fuc(a1-6)]GlcNAc", "summary_of_the_method": "as §1"}, "[6]": {"biological_target": "Gal(b1-4)GlcNAc(b1-3)Gal(b1-4)GlcNAc(b1-3)GalNAc", "summary_of_the_method": "as §1"}, "Gal3S(b1-3)GalNAc": {"biological_target": "Gal3S(b1-3)GalNAc", "summary_of_the_method": "as §1"}, "Gal3S(b1-4)Glc6S": {"biological_target": "Gal3S(b1-4)Glc6S", "summary_of_the_method": "as §1"}, "[7]": {"biological_target": "Gal3S(b1-4)[Fuc(a1-3)]GlcNAc", "summary_of_the_method": "as §1"}, "Gal6S(b1-3)GlcNAc": {"biological_target": "Gal6S(b1-3)GlcNAc", "summary_of_the_method": "as §1"}, "[8]": {"biological_target": "GalNAc(b1-3)Gal(a1-6)Gal(b1-4)Glc", "summary_of_the_method": "as §1"}, "GlcA(b1-6)Gal": {"biological_target": "GlcA(b1-6)Gal", "summary_of_the_method": "as §1"}, "[9]": {"biological_target": "GlcNAc(b1-2)Man(a1-3)[GlcNAc(b1-2)Man(a1-6)]Man(b1-4)GlcNAc(b1-4)GlcNAc", "summary_of_the_method": "as §1"}, "[10]": {"biological_target": "GlcNAc(b1-2)[GlcNAc(b1-4)]Man(a1-3)[GlcNAc(b1-4)][GlcNAc(b1-2)Man(a1-6)]Man(b1-4)GlcNAc(b1-4)GlcNAc", "summary_of_the_method": "as §1"}, "[11]": {"biological_target": "GlcNAc(b1-2)[GlcNAc(b1-4)]Man(a1-3)[GlcNAc(b1-4)][GlcNAc(b1-2)[GlcNAc(b1-6)]Man(a1-6)]Man(b1-4)GlcNAc(b1-4)GlcNAc", "summary_of_the_method": "as §1"}, "[12]": {"biological_target": "GlcNAc(b1-2)[GlcNAc(b1-6)]Man(a1-6)[GlcNAc(b1-2)Man(a1-3)]Man(b1-4)GlcNAc(b1-4)GlcNAc", "summary_of_the_method": "as §1"}, "[13]": {"biological_target": "GlcNAc(b1-3)Gal(b1-4)GlcNAc(b1-3)Gal(b1-4)GlcNAc(b1-3)Gal(b1-4)GlcNAc(b1-2)[GlcNAc(b1-3)Gal(b1-4)GlcNAc(b1-3)Gal(b1-4)GlcNAc(b1-3)Gal(b1-4)GlcNAc(b1-6)]Man(a1-6)[GlcNAc(b1-3)Gal(b1-4)GlcNAc(b1-3)Gal(b1-4)GlcNAc(b1-3)Gal(b1-4)GlcNAc(b1-2)Man(a1-3)]Man(b1-4)GlcNAc(b1-4)[Fuc(a1-6)]GlcNAc", "summary_of_the_method": "as §1"}, "[14]": {"biological_target": "GlcNAc(b1-3)Gal(b1-4)GlcNAc(b1-3)Gal(b1-4)GlcNAc(b1-3)Gal(b1-4)GlcNAc(b1-3)Gal(b1-4)GlcNAc(b1-2)Man(a1-3)[GlcNAc(b1-3)Gal(b1-4)GlcNAc(b1-3)Gal(b1-4)GlcNAc(b1-3)Gal(b1-4)GlcNAc(b1-3)Gal(b1-4)GlcNAc(b1-2)Man(a1-6)]Man(b1-4)GlcNAc(b1-4)[Fuc(a1-6)]GlcNAc", "summary_of_the_method": "as §1"}, "[15]": {"biological_target": "GlcNAc(b1-3)Gal(b1-4)GlcNAc(b1-3)Gal(b1-4)GlcNAc(b1-3)Gal(b1-4)GlcNAc(b1-3)Gal(b1-4)GlcNAc(b1-2)[GlcNAc(b1-3)Gal(b1-4)GlcNAc(b1-3)Gal(b1-4)GlcNAc(b1-3)Gal(b1-4)GlcNAc(b1-3)Gal(b1-4)GlcNAc(b1-6)]Man(a1-6)[GlcNAc(b1-3)Gal(b1-4)GlcNAc(b1-3)Gal(b1-4)GlcNAc(b1-3)Gal(b1-4)GlcNAc(b1-3)Gal(b1-4)GlcNAc(b1-2)Man(a1-3)]Man(b1-4)GlcNAc(b1-4)[Fuc(a1-6)]GlcNAc", "summary_of_the_method": "as §1"}, "[16]": {"biological_target": "GlcNAc(b1-3)[GlcNAc(b1-6)]GlcNAc", "summary_of_the_method": "as §1"}, "[17]": {"biological_target": "Man(a1-2)Man(a1-2)Man(a1-3)[Man(a1-2)Man(a1-6)[Man(a1-3)]Man(a1-6)]Man(b1-4)GlcNAc(b1-4)GlcNAc", "summary_of_the_method": "as §1"}, "[18]": {"biological_target": "Man(a1-2)Man(a1-6)[Man(a1-3)]Man(a1-6)[Man(a1-2)Man(a1-2)Man(a1-3)]Man(b1-4)GlcNAc(b1-4)GlcNAc", "summary_of_the_method": "as §1"}, "[19]": {"biological_target": "Man(a1-3)[Man(a1-6)]Man(a1-6)[Man(a1-2)Man(a1-3)]Man(b1-4)GlcNAc(b1-4)GlcNAc", "summary_of_the_method": "as §1"}, "[20]": {"biological_target": "Neu5Ac(a2-3)Gal(b1-3)[Fuc(a1-4)]GlcNAc(b1-3)Gal(b1-4)[Fuc(a1-3)]GlcNAc", "summary_of_the_method": "as §1"}, "[21]": {"biological_target": "Neu5Ac(a2-3)Gal(b1-4)GlcNAc(b1-2)Man(a1-3)[GlcNAc(b1-2)Man(b1-4)GlcNAc(b1-2)Man(a1-6)]Man(b1-4)GlcNAc(b1-4)GlcNAc", "summary_of_the_method": "as §1"}, "[22]": {"biological_target": "Neu5Ac(a2-3)Gal(b1-4)GlcNAc(b1-3)Gal(b1-4)GlcNAc(b1-3)GalNAc", "summary_of_the_method": "as §1"}, "[23]": {"biological_target": "Neu5Ac(a2-3)Gal(b1-4)[Fuc(a1-3)]GlcNAc", "summary_of_the_method": "as §1"}, "[24]": {"biological_target": "Neu5Ac(a2-3)[GalNAc(b1-4)]Gal(b1-4)GlcNAc", "summary_of_the_method": "as §1"}, "[25]": {"biological_target": "Neu5Ac(a2-6)Gal(b1-4)GlcNAc(b1-2)[Neu5Ac(a2-6)Gal(b1-4)GlcNAc(b1-6)]Man(a1-6)[Neu5Ac(a2-6)Gal(b1-4)GlcNAc(b1-2)Man(a1-3)][GlcNAc(b1-4)]Man(b1-4)GlcNAc(b1-4)GlcNAc", "summary_of_the_method": "as §1"}, "[26]": {"biological_target": "Neu5Ac(a2-8)Neu5Ac(a2-8)Neu5Ac(a2-3)Gal(b1-4)Glc", "summary_of_the_method": "as §1"}},
  "note": "About 410 targets per protein were measured; listed, in parts, are those with the strongest signals and a random draw of the rest.",
  "data": [
    {"binder": "Gal 7 (Homo sapiens) (protein) MSNVPHKSSLPEGIRPGTVLRIRGLVPPNASRFHVNLLCGEEGGSDAALHFNPRLDTSEVVFNSKEGGSWGREERGPGVPFGRGQPFEVLIIASDDGFKAVVGDAQYHHFRHRLPLARVRLVEVGGDVQLDSVRIF", "values": [
      {"measurement": "glycan array binding signal (z-score)", "setting": "[1]", "result": 4.93},
      {"measurement": "glycan array binding signal (z-score)", "setting": "[2]", "result": 5.2},
      {"measurement": "glycan array binding signal (z-score)", "setting": "[3]", "result": 4.95},
      {"measurement": "glycan array binding signal (z-score)", "setting": "[4]", "result": 4.93},
      {"measurement": "glycan array binding signal (z-score)", "setting": "[5]", "result": 5.14},
      {"measurement": "glycan array binding signal (z-score)", "setting": "[6]", "result": -0.127},
      {"measurement": "glycan array binding signal (z-score)", "setting": "Gal3S(b1-3)GalNAc", "result": 0.538},
      {"measurement": "glycan array binding signal (z-score)", "setting": "Gal3S(b1-4)Glc6S", "result": 2.04},
      {"measurement": "glycan array binding signal (z-score)", "setting": "[7]", "result": -0.312},
      {"measurement": "glycan array binding signal (z-score)", "setting": "Gal6S(b1-3)GlcNAc", "result": -0.324},
      {"measurement": "glycan array binding signal (z-score)", "setting": "[8]", "result": -0.319},
      {"measurement": "glycan array binding signal (z-score)", "setting": "GlcA(b1-6)Gal", "result": -0.332},
      {"measurement": "glycan array binding signal (z-score)", "setting": "[9]", "result": -0.324},
      {"measurement": "glycan array binding signal (z-score)", "setting": "[10]", "result": -0.311},
      {"measurement": "glycan array binding signal (z-score)", "setting": "[11]", "result": -0.33},
      {"measurement": "glycan array binding signal (z-score)", "setting": "[12]", "result": -0.2},
      {"measurement": "glycan array binding signal (z-score)", "setting": "[13]", "result": 5.04},
      {"measurement": "glycan array binding signal (z-score)", "setting": "[14]", "result": 4.94},
      {"measurement": "glycan array binding signal (z-score)", "setting": "[15]", "result": 5.06},
      {"measurement": "glycan array binding signal (z-score)", "setting": "[16]", "result": -0.33},
      {"measurement": "glycan array binding signal (z-score)", "setting": "[17]", "result": -0.333},
      {"measurement": "glycan array binding signal (z-score)", "setting": "[18]", "result": -0.185},
      {"measurement": "glycan array binding signal (z-score)", "setting": "[19]", "result": -0.158},
      {"measurement": "glycan array binding signal (z-score)", "setting": "[20]", "result": -0.197},
      {"measurement": "glycan array binding signal (z-score)", "setting": "[21]", "result": -0.355},
      {"measurement": "glycan array binding signal (z-score)", "setting": "[22]", "result": -0.259},
      {"measurement": "glycan array binding signal (z-score)", "setting": "[23]", "result": -0.305},
      {"measurement": "glycan array binding signal (z-score)", "setting": "[24]", "result": -0.248},
      {"measurement": "glycan array binding signal (z-score)", "setting": "[25]", "result": -0.274},
      {"measurement": "glycan array binding signal (z-score)", "setting": "[26]", "result": -0.015}
    ]}
  ]
}
